Laboratory results as given in PMC9911399, “Two distinct binding modes provide the RNA-binding protein RbFox with extraordinary sequence specificity”.
Numbering of substitutions follows the chain as printed; changes in the protein carry UniProt numbers. Over roughly 16,000 sequences, “ka relative to ugcaugu” has its median near 0.0091; the highest 2% begin near 0.032. The sample as a whole holds a higher share of the highest values than the screen did.

B1: CUAAAAA (DNA:RNA)
RNA: GGGAGACCGGAAUUCAGAUUGUCCCUAAAAAUUAAAUCCCGUCGUAGCCACCA
DNA 1: CAATCTGAATTCCGGTCTCCC
DNA 2: TGGTGGCTACGACGGGATT
B2: GGAGUAG (DNA:RNA)
RNA: B1 RNA with C25G, U26G, A28G, A29U, A31G
DNA 1: CAATCTGAATTCCGGTCTCCC
DNA 2: TGGTGGCTACGACGGGATT
B3: UCGUCGC (DNA:RNA)
RNA: GGGAGACCGGAAUUCAGAUUGUCCUCGUCGCUUAAAUCCCGUCGUAGCCACCA
DNA 1: CAATCTGAATTCCGGTCTCCC
DNA 2: TGGTGGCTACGACGGGATT
B4: UCCUCGC (DNA:RNA)
RNA: B3 RNA with G27C
DNA 1: CAATCTGAATTCCGGTCTCCC
DNA 2: TGGTGGCTACGACGGGATT
B5: UCGCUCC (DNA:RNA)
RNA: B3 RNA with U28C, C29U, G30C
DNA 1: CAATCTGAATTCCGGTCTCCC
DNA 2: TGGTGGCTACGACGGGATT
B6: UCGCUUG (DNA:RNA)
RNA: B3 RNA with U28C, C29U, G30U, C31G
DNA 1: CAATCTGAATTCCGGTCTCCC
DNA 2: TGGTGGCTACGACGGGATT
B7: UCGCUCG (DNA:RNA)
RNA: B3 RNA with U28C, C29U, G30C, C31G
DNA 1: CAATCTGAATTCCGGTCTCCC
DNA 2: TGGTGGCTACGACGGGATT
B8: GUCCUCG (DNA:RNA)
RNA: B1 RNA with C25G, A27C, A28C, A29U, A30C, A31G
DNA 1: CAATCTGAATTCCGGTCTCCC
DNA 2: TGGTGGCTACGACGGGATT
B9: UUCGUAA (DNA:RNA)
RNA: B1 RNA with C25U, A27C, A28G, A29U
DNA 1: CAATCTGAATTCCGGTCTCCC
DNA 2: TGGTGGCTACGACGGGATT
B10: GCGAAUA (DNA:RNA)
RNA: B1 RNA with C25G, U26C, A27G, A30U
DNA 1: CAATCTGAATTCCGGTCTCCC
DNA 2: TGGTGGCTACGACGGGATT
B11: AGCUUAC (DNA:RNA)
RNA: B3 RNA with U25A, C26G, G27C, C29U, G30A
DNA 1: CAATCTGAATTCCGGTCTCCC
DNA 2: TGGTGGCTACGACGGGATT
B12: UGACUUU (DNA:RNA)
RNA: B1 RNA with C25U, U26G, A28C, A29U, A30U, A31U
DNA 1: CAATCTGAATTCCGGTCTCCC
DNA 2: TGGTGGCTACGACGGGATT
B13: CAUGUCC (DNA:RNA)
RNA: B1 RNA with U26A, A27U, A28G, A29U, A30C, A31C
DNA 1: CAATCTGAATTCCGGTCTCCC
DNA 2: TGGTGGCTACGACGGGATT
B14: CUAGAAU (DNA:RNA)
RNA: B1 RNA with A28G, A31U
DNA 1: CAATCTGAATTCCGGTCTCCC
DNA 2: TGGTGGCTACGACGGGATT
B15: UAGCUCG (DNA:RNA)
RNA: B3 RNA with C26A, U28C, C29U, G30C, C31G
DNA 1: CAATCTGAATTCCGGTCTCCC
DNA 2: TGGTGGCTACGACGGGATT
B16: UCCUAGC (DNA:RNA)
RNA: B3 RNA with G27C, C29A
DNA 1: CAATCTGAATTCCGGTCTCCC
DNA 2: TGGTGGCTACGACGGGATT
B17: UAGCUUG (DNA:RNA)
RNA: B3 RNA with C26A, U28C, C29U, G30U, C31G
DNA 1: CAATCTGAATTCCGGTCTCCC
DNA 2: TGGTGGCTACGACGGGATT
B18: UAGCUCC (DNA:RNA)
RNA: B3 RNA with C26A, U28C, C29U, G30C
DNA 1: CAATCTGAATTCCGGTCTCCC
DNA 2: TGGTGGCTACGACGGGATT
B19: UAGCCCG (DNA:RNA)
RNA: B3 RNA with C26A, U28C, G30C, C31G
DNA 1: CAATCTGAATTCCGGTCTCCC
DNA 2: TGGTGGCTACGACGGGATT
B20: UAGUAGC (DNA:RNA)
RNA: B3 RNA with C26A, C29A
DNA 1: CAATCTGAATTCCGGTCTCCC
DNA 2: TGGTGGCTACGACGGGATT
B21: AGAAAUU (DNA:RNA)
RNA: B1 RNA with C25A, U26G, A30U, A31U
DNA 1: CAATCTGAATTCCGGTCTCCC
DNA 2: TGGTGGCTACGACGGGATT
B22: UCAAUAA (DNA:RNA)
RNA: B1 RNA with C25U, U26C, A29U
DNA 1: CAATCTGAATTCCGGTCTCCC
DNA 2: TGGTGGCTACGACGGGATT
B23: ACAGCAG (DNA:RNA)
RNA: B1 RNA with C25A, U26C, A28G, A29C, A31G
DNA 1: CAATCTGAATTCCGGTCTCCC
DNA 2: TGGTGGCTACGACGGGATT
B24: CUCGUGG (DNA:RNA)
RNA: B1 RNA with A27C, A28G, A29U, A30G, A31G
DNA 1: CAATCTGAATTCCGGTCTCCC
DNA 2: TGGTGGCTACGACGGGATT
B25: GGGCUUG (DNA:RNA)
RNA: B3 RNA with U25G, C26G, U28C, C29U, G30U, C31G
DNA 1: CAATCTGAATTCCGGTCTCCC
DNA 2: TGGTGGCTACGACGGGATT
B26: CGGGCGC (DNA:RNA)
RNA: B3 RNA with U25C, C26G, U28G
DNA 1: CAATCTGAATTCCGGTCTCCC
DNA 2: TGGTGGCTACGACGGGATT
B27: GUCGGGC (DNA:RNA)
RNA: B3 RNA with U25G, C26U, G27C, U28G, C29G
DNA 1: CAATCTGAATTCCGGTCTCCC
DNA 2: TGGTGGCTACGACGGGATT
B28: UGGGGCU (DNA:RNA)
RNA: B3 RNA with C26G, U28G, C29G, G30C, C31U
DNA 1: CAATCTGAATTCCGGTCTCCC
DNA 2: TGGTGGCTACGACGGGATT
B29: GGCUAGU (DNA:RNA)
RNA: B3 RNA with U25G, C26G, G27C, C29A, C31U
DNA 1: CAATCTGAATTCCGGTCTCCC
DNA 2: TGGTGGCTACGACGGGATT
B30: CUGGGCU (DNA:RNA)
RNA: B1 RNA with A27G, A28G, A29G, A30C, A31U
DNA 1: CAATCTGAATTCCGGTCTCCC
DNA 2: TGGTGGCTACGACGGGATT
B31: CGGCUAG (DNA:RNA)
RNA: B1 RNA with U26G, A27G, A28C, A29U, A31G
DNA 1: CAATCTGAATTCCGGTCTCCC
DNA 2: TGGTGGCTACGACGGGATT
B32: GGGGGGC (DNA:RNA)
RNA: B3 RNA with U25G, C26G, U28G, C29G
DNA 1: CAATCTGAATTCCGGTCTCCC
DNA 2: TGGTGGCTACGACGGGATT
B33: GGGCGCU (DNA:RNA)
RNA: B3 RNA with U25G, C26G, U28C, C29G, G30C, C31U
DNA 1: CAATCTGAATTCCGGTCTCCC
DNA 2: TGGTGGCTACGACGGGATT
B34: UGGGCUU (DNA:RNA)
RNA: B3 RNA with C26G, U28G, G30U, C31U
DNA 1: CAATCTGAATTCCGGTCTCCC
DNA 2: TGGTGGCTACGACGGGATT
B35: GGGCUAG (DNA:RNA)
RNA: B1 RNA with C25G, U26G, A27G, A28C, A29U, A31G
DNA 1: CAATCTGAATTCCGGTCTCCC
DNA 2: TGGTGGCTACGACGGGATT
B36: GGGGCGC (DNA:RNA)
RNA: B3 RNA with U25G, C26G, U28G
DNA 1: CAATCTGAATTCCGGTCTCCC
DNA 2: TGGTGGCTACGACGGGATT

target: T1, RBFOX1 RRM (Homo sapiens, UniProt Q9NWB1 109-208); assay: EMSA; HiTS-Eq, 1 nM pool, 10 min; buffer printed only for the single-RNA assays: 10 mM Tris pH 7.5, 150 mM NaCl, 3.4 mM EDTA, 0.001% NP-40, 30 C; conditions: tags: His6 N-terminal (pET28a); label: 5' 32P
T1 sequence: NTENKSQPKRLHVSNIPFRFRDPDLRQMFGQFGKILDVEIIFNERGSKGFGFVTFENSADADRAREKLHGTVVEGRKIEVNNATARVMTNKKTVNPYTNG
Method in brief: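 A pool of RNA with 7 randomized nucleotides, 5′-radiolabelled and with DNA-annealed flanks, was equilibrated at 1 nM for 10 min in 50 µL with purified RbFox RRM, wild type or mutant, across increasing protein concentrations. Free RNA was separated by 8% native PAGE, excised, reverse-transcribed, barcoded by PCR and sequenced. Relative association constants were obtained from read-count changes of each RNA species versus the control reaction and normalised to the cognate motif.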

Binder	binding signal
B1	0.000629 KA relative to UGCAUGU
B2	0.0152 KA relative to UGCAUGU
B3	0.0113 KA relative to UGCAUGU
B4	0.00514 KA relative to UGCAUGU
B5	0.0108 KA relative to UGCAUGU
B6	0.0368 KA relative to UGCAUGU
B7	0.0321 KA relative to UGCAUGU
B8	0.0155 KA relative to UGCAUGU
B9	0.00742 KA relative to UGCAUGU
B10	0.0051 KA relative to UGCAUGU
B11	0.00674 KA relative to UGCAUGU
B12	0.0147 KA relative to UGCAUGU
B13	0.00562 KA relative to UGCAUGU
B14	0.00687 KA relative to UGCAUGU
B15	0.0341 KA relative to UGCAUGU
B16	0.0075 KA relative to UGCAUGU
B17	0.0445 KA relative to UGCAUGU
B18	0.00512 KA relative to UGCAUGU

Binder	binding signal
B19	0.0123 KA relative to UGCAUGU
B20	0.0177 KA relative to UGCAUGU
B21	0.00368 KA relative to UGCAUGU
B22	0.00079 KA relative to UGCAUGU
B23	0.00511 KA relative to UGCAUGU
B24	0.00654 KA relative to UGCAUGU
B25	0.0531 KA relative to UGCAUGU
B26	0.0268 KA relative to UGCAUGU
B27	0.0126 KA relative to UGCAUGU
B28	0.0267 KA relative to UGCAUGU
B29	0.0239 KA relative to UGCAUGU
B30	0.0227 KA relative to UGCAUGU
B31	0.02 KA relative to UGCAUGU
B32	0.0272 KA relative to UGCAUGU
B33	0.0216 KA relative to UGCAUGU
B34	0.0356 KA relative to UGCAUGU
B35	0.0339 KA relative to UGCAUGU
B36	0.0421 KA relative to UGCAUGU
